Assay outcomes: PubChem BioAssay, Broad Institute
Many of the other results were omitted from the sample, so hits are more common in it than they were.
ROS inducer = ROS inducers in U2OS cancer cells, primary screen, cell-based, H2DCF-DA fluorescence; U2OS ROS induction; ROS induction (% of piperlongumine), % at 10 µM; 2% of 46,000 active; in the data active = ROS induction above about 79%, passing the limit was not always enough;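 note: 0% = DMSO vehicle median and 100% = reference compound median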
YB-1 expression = inhibitors of YB-1 gene expression, primary screen, cell-based, fluorescence | U2OS, qRT-PCR YB-1 vs CDIP delta delta Cp, 16 h; active compounds read high; zero = DMSO, each unit about twofold | delta delta Cp (YB-1 minus CDIP) (no concentration beside the values) | AID 434959, 2010 | 0.37% of 30,000 active;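 active = delta delta Cp rounded down to an integer at or above 3, about 3 SD of DMSO wells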;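 note: higher means less YB-1 transcript or more CDIP transcript relative to DMSO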
MITF inh = inhibitors of MITF, primary screen, MITF inhibitor project, cell-based, luminescence | TRPM1 promoter luciferase, 24 h | inhibition, % (no concentration beside the values) | 0.28% of 37,000 active; in the data active = inhibition above about 85%;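 note: human melanocyte line stably carrying TRPM1 promoter luciferase reporter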
PD-1 reverse act = activators reversing PD-1 mediated T-cell inhibition, primary screen, luminescence, primary human CD4 T cells, PD-L1 beads. CellTiter-Glo 96 h. activation, % (test concentration not listed). 29,000 tested, under 10 active. AID 2316, 2010; call rule not given here;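 note: 0% = median vehicle wells and 100% = positive control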
NOMO-1 viab = NOMO-1 AML cell viability reduction, primary screen, STK33 inhibitor project, CellTiter-Glo luminescence; NOMO-1 AML viability, 72 h; inhibition, % (test concentration not listed); 7.5% of 37,000 active; AID 2330, 2010; in the data active = inhibition above about 80%
An asterisk follows results filed as active; ? = inconclusive; nt = no result shown.

SMILES | ROS inducer | YB-1 expression | MITF inh | PD-1 reverse act | NOMO-1 viab
Cc1ccc(S(=O)(=O)Nc2ccc3c(c2)CC(=O)N([C@@H](C)CO)C[C@@H](C)[C@@H](CN(C)S(=O)(=O)c2ccc(Cl)cc2)O3)cc1 | 15 | -0.062 | 7 | -2 | 23
Cc1ccc(C(=O)/C=C2\N/C(=N/S(=O)(=O)c3ccc(N)cc3)NC2=O)cc1 | 17 | nt | nt | nt | nt
COc1ccc(S(=O)(=O)Nc2ccc3c(c2)C(=O)N([C@@H](C)CO)C[C@@H](C)[C@H](CN(C)Cc2ccc(C(=O)Nc4ccccc4N)cc2)O3)cc1 | 11 | -0.13 | 9 | -1 | 40
CCOC(=O)c1c(-c2ccccc2)oc2ccc(O)c(CSCC(=O)Nc3ccccc3)c12 | 20 | 9.6* | 20 | -1 | 126*
Cc1ccc(S(=O)(=O)N(C)C[C@H]2Oc3ccc(NC(=O)Nc4ccc5c(c4)OCO5)cc3CC(=O)N([C@@H](C)CO)C[C@H]2C)cc1 | 11 | 0.19 | 39 | -1 | 48
C[C@@H]1CN([C@@H](C)CO)C(=O)Cc2cc(NC(=O)Nc3ccc(C(F)(F)F)cc3)ccc2O[C@@H]1CN(C)S(=O)(=O)c1ccc(Cl)cc1 | 5 | -0.14 | 31 | -7 | 104*
CC(C)NC(=O)N(C)C[C@H]1Oc2ccc(NC(=O)Nc3ccc(F)cc3)cc2CC(=O)N([C@@H](C)CO)C[C@H]1C | -11 | -0.025 | -7 | 0 | 19
COc1ccc(NC(=O)Nc2ccc3c(c2)C(=O)N([C@@H](C)CO)C[C@H](C)[C@H](CN(C)Cc2ccc4c(c2)OCO4)O3)cc1 | 2 | 0.42 | 10 | 1 | 98*
O=C(CSc1nccc(=O)[nH]1)N1CCc2ccccc21 | 30 | nt | -3 | -5 | 16
C[C@@H]1CCCCO[C@@H](CN(C)Cc2ccc(C(F)(F)F)cc2)[C@@H](C)CN([C@H](C)CO)C(=O)c2cc(NC(=O)Nc3ccc(C(F)(F)F)cc3)ccc2O1 | 10 | 0.29 | -1 | 0 | 107*
COc1ccc(CN(C)C[C@@H]2Oc3c(NC(=O)Nc4ccc(C(F)(F)F)cc4)cccc3C(=O)N([C@@H](C)CO)C[C@H]2C)cc1 | 41 | -0.26 | 55 | -8 | 116*
COc1ccc([Si](C)(C)[C@H]2[C@H](CCO)O[C@@]3(C(=O)N(Cc4ccc(N5CCOC5=O)cc4)c4ccccc43)[C@@H]2C)cc1 | 130* | -0.48 | nt | nt | nt
C[C@H]1CN([C@@H](C)CO)C(=O)Cc2cc(NC(=O)CCC(F)(F)F)ccc2O[C@H]1CN(C)CC1CCCCC1 | 99* | 0.2 | 1 | -2 | 1
O=C1c2ccccc2C2=Nc3ccccc3SC(c3ccc(F)cc3)C12 (configuration not stated) | 21 | nt | nt | nt | nt
Cc1ccc(C)c(C(Nc2ccccn2)c2cc(Cl)c3cccnc3c2O)c1 (configuration not stated) | 1 | nt | 68 | -10 | 113*
COc1ccc(OC)c(-n2c(CNC3CCN(Cc4ccccc4)CC3)nc3ccccc3c2=O)c1 | nt | nt | 4 | nt | 90*
COc1ccc(S(=O)(=O)N(C)C[C@@H]2Oc3c(NC(=O)CCCCCC(=O)Nc4ccccc4N)cccc3C(=O)N([C@H](C)CO)C[C@H]2C)cc1 | 9 | -0.0082 | 7 | 1 | 100*
Cc1ccc(S(=O)(=O)N(C)C[C@H]2Oc3c(NC(=O)c4cc(C)nn4C)cccc3C(=O)N([C@H](C)CO)C[C@@H]2C)cc1 | -4 | -0.14 | -7 | 2 | 19
O=C(Cc1ccccc1)NCCN1CCOCC1 | -11 | nt | nt | nt | nt
COc1ccc(NC(=O)c2oc3ccccc3c2NC(=O)Cc2coc3cc(C)cc(C)c23)cc1 | 7 | nt | 24 | 1 | 23
CN1CCc2cccc3c2[C@H]1Cc1ccc(O)c(O)c1-3 | 0 | -0.39 | 5 | nt | 113*
Cc1ccc(S(=O)(=O)Nc2ccc3c(c2)CC(=O)N([C@@H](C)CO)C[C@H](C)[C@H](CN(C)Cc2ccc(C(F)(F)F)cc2)O3)cc1 | 10 | 0.45 | -4 | 1 | 112*
C[C@H]1CN([C@@H](C)CO)C(=O)c2cc(NC(=O)Cc3cn(C)c4ccccc34)ccc2O[C@@H]1CN(C)Cc1ccc(Oc2ccccc2)cc1 | 134* | -0.14 | 25 | nt | 94*
C[C@H]1CN([C@@H](C)CO)C(=O)Cc2cc(NS(=O)(=O)c3ccc(F)cc3)ccc2O[C@H]1CN(C)Cc1ccc(Cl)c(Cl)c1 | 12 | -0.16 | -10 | 0 | ?
C[C@@H]1CN([C@@H](C)CO)C(=O)c2cc(NS(=O)(=O)c3ccccc3)ccc2O[C@H]1CN(C)Cc1ccc(C(F)(F)F)cc1 | 82* | 0.05 | -10 | -1 | 38
SMILES | ROS inducer | YB-1 expression | MITF inh | PD-1 reverse act | NOMO-1 viab
C=C1C(=O)O[C@@H]2C3=C(C)CC[C@]34O[C@@H](C[C@@H]4C)[C@H]12 | 6 | -0.25 | 11 | -13 | 114*
C[C@@H]1CN([C@H](C)CO)C(=O)Cc2cc(NC(=O)Nc3ccc(C(F)(F)F)cc3)ccc2O[C@@H]1CN(C)S(=O)(=O)c1ccc(F)cc1 | 2 | 0.052 | 12 | -1 | 90*
C[C@H](CO)N1C[C@H](C)[C@H](CN(C)C(=O)Nc2ccc3c(c2)OCO3)Oc2ncc(/C=C/c3ccccc3)cc2C1=O | 120* | 0.45 | nt | nt | nt
C[C@H](CO)N1C[C@H](C)[C@H](CN(C)CC2CC2)Oc2ccc(NS(=O)(=O)c3ccc(Cl)cc3)cc2CC1=O | 8 | 0.27 | -4 | 2 | 35
COc1ccccc1N1CCN(C2CCN(Cc3cc(OC)c(OC)c(OC)c3)CC2)CC1 | -9 | nt | nt | nt | nt
Cc1cc(NC(=O)C(C)Sc2nc(-c3ccccc3)cc(C(F)(F)F)n2)no1 (configuration not stated) | -9 | nt | nt | nt | nt
C[C@@H]1CN([C@H](C)CO)C(=O)c2cccc(NC(=O)c3nc4ccccc4s3)c2O[C@H]1CN(C)Cc1ccc(C(=O)Nc2ccccc2N)cc1 | 150* | -0.27 | 40 | -1 | 120*
C[C@@H]1CN([C@H](C)CO)C(=O)c2cccc(NS(=O)(=O)c3cccs3)c2O[C@@H]1CN(C)Cc1ccc(-c2ccccc2)cc1 | 60 | -0.052 | -10 | -1 | 17
COc1ccc(OC)c(CN2CCN(Cc3cccc([N+](=O)[O-])c3)CC2)c1 | nt | nt | -35 | nt | -4
C[C@H]1CN([C@@H](C)CO)C(=O)c2cc(NC(=O)Cc3cn(C)c4ccccc34)ccc2O[C@H]1CN(C)Cc1ccccc1 | -8 | -0.15 | 14 | 0 | 84*
CCNC(=O)c1c(NC(=O)c2ccccc2[N+](=O)[O-])sc2c1CCCC2 | 5 | nt | -5 | 0 | 5
CC1(C)Cc2cccc(C(=O)Nc3ccc(C(F)(F)F)cc3)c2O1 | 45 | nt | nt | nt | nt
COc1ccc([Si](C)(C)[C@H]2[C@H](CCO)O[C@@]3(C(=O)N(Cc4cccc(N5CCC5=O)c4)c4ccccc43)[C@@H]2C)cc1 | 107* | -0.037 | nt | nt | nt
CCc1ccc(N2NC(=O)C(=C(C)C)C2=O)cc1 | 0 | 0.14 | -3 | 6 | 33
CC1(C)CC(n2c(NCCO)nc3c(c2=O)C2(CCCCC2)Cc2ccccc2-3)CCO1 (configuration not stated) | 2 | nt | nt | nt | nt
C[C@H](CO)N1C[C@H](C)[C@H](CN(C)Cc2ccc(-c3ccccc3)cc2)Oc2ccc(NC(=O)Nc3ccc(C(F)(F)F)cc3)cc2C1=O | ? | -0.99 | 4 | -4 | 92*
